# Source: PubChem BioAssay AID1903 (Southern Research Specialized Biocontainment Screening …, 2009)
# Hit rate of the full screen: of about 310,000 compounds, about 1,200 (0.39%) were called active. The list is a sample of the results. Potency and affinity values are given separately. A number with no mark means an inactive call. No rule for the calls is given here.
# Biological target: Large T antigen (Simian virus 40) (UniProt P03070)
# Experiment: TAg ATPase/helicase activity blockers – biochemical (AID 1903)
# Conditions: SV40 large T antigen ATPase/helicase inhibition assay; at 20 µM; stronger effect = higher value
# Large T antigen (Simian virus 40), sequence (P03070 whole entry, looked up): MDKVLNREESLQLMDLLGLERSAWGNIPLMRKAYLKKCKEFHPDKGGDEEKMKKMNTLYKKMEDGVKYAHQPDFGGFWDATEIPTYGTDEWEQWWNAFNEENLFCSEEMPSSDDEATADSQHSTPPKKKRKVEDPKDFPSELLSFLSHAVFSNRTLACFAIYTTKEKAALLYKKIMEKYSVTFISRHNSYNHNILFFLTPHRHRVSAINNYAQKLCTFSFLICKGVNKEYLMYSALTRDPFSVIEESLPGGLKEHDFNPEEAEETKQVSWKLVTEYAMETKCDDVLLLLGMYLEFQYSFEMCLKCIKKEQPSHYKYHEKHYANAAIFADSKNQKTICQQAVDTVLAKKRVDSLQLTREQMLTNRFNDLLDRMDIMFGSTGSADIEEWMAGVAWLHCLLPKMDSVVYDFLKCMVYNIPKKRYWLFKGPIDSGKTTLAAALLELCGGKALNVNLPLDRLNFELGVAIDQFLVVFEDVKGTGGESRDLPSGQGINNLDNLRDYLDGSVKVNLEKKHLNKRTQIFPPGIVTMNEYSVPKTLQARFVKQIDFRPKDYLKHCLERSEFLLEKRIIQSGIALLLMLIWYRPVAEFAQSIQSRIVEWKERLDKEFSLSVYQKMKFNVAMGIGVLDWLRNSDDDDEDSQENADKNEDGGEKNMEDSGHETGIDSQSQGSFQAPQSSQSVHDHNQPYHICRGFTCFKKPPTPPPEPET
row,Compound,inhibition [%]
1,CC(=O)Nc1ccc2oc(-c3cc(F)c(F)cc3Cl)nc2c1,0.785
2,Cc1ccc2c(c1)NC(=O)C(CC(=O)O)O2 (stereo not given),3.98
3,CCOC(=O)/C=C1\Nc2ccccc2OC1=O,28.2
4,CCCN(CCC)S(=O)(=O)c1ccc(NC(=O)C2CCCO2)cc1 (stereo not given),3.88
5,N/C(COc1ccc(C(=O)O)cc1)=N\O,0.11
6,OCCNc1c2ccccc2nc2ccccc12,12.6
7,COc1ccc(CCNc2c3ccccc3nc3ccccc23)cc1OC,11.5
8,CCN(CC)CCN1C(=O)C(O)=C(C(=O)c2sc(C)nc2C)C1c1cccnc1 (stereo not given),2.43
9,CCN(CC)CCN1C(=O)C(O)=C(C(=O)c2cc3ccccc3o2)C1c1cccnc1 (stereo not given),2.07
10,O=C(O)CC(NS(=O)(=O)c1cccc2nsnc12)c1ccc(F)cc1 (stereo not given),0.56
11,O=c1[nH]n(-c2ccccc2)c(=O)c2ccccc12,3.85
12,O=c1c2ccccc2c2ccccc2c(=O)n1-c1ccccc1,4.04
13,COc1cccc(C(=O)Nc2cc(OC)ccc2NC(=O)c2ccco2)c1,17.6
14,Nc1ccc2c(c1)C(=O)C(=O)c1ccccc1-2,15.6
15,NCCN=C1NS(=O)(=O)c2ccccc21,7.44
16,CC(=O)Nc1ccc(S(=O)(=O)Nc2nc3ccccc3nc2Nc2ccc(S(N)(=O)=O)cc2)cc1,6.12
17,CC(=O)Nc1ccc(Nc2nc3ccccc3nc2NS(=O)(=O)c2ccccc2)cc1,23.5
18,COc1ccc(Nc2nc3ccccc3nc2NS(=O)(=O)c2ccc(NC(C)=O)cc2)cc1,12.8
19,CC(=O)Nc1ccc(S(=O)(=O)Nc2nc3ccccc3nc2Nc2ccccc2)cc1,1.54
20,Cn1c(=O)c(C(=O)c2ccc(S(C)(=O)=O)c(Cl)c2Cl)c(O)c2ccccc21,17
21,Cn1cc(C(=O)NCCO)c(=O)c2ccccc21,-1.83
22,O=C(CSc1nnc(-c2ccccc2)n1CC1CCCO1)N1CCCC1 (stereo not given),12.8
23,Cc1nnc2ccc(-c3cccc(NS(=O)(=O)c4ccccc4Cl)c3)nn12,10.3
24,CSc1ccccc1N=Cc1nc(-c2ccccc2)oc1O,8.02
25,Cc1cccc(NCC(=O)c2c(N)n(C)c(=O)n(C)c2=O)c1C,4.72

row,Compound,inhibition [%]
1,COC(=O)CN1C(c2cccc(Cl)c2)=Nc2ccc(Cl)cc2C1c1ccccc1 (stereo not given),7.04
2,COc1cccc(/C=N/n2c(-c3cc(C)[nH]n3)n[nH]c2=S)c1OC,26.8
3,COc1cc(/C=N/n2c(-c3cc(C)[nH]n3)n[nH]c2=S)cc(OC)c1O,24.5
4,COc1cc(/C=N/n2c(C3CCCCC3)n[nH]c2=S)cc(OC)c1O,10.8
5,COc1ccc(/C=N/n2c(-c3n[nH]c4c3CCC4)n[nH]c2=S)cc1OC,23.9
6,COc1cccc(/C=N/n2c(SC)nnc2-c2ccccc2)c1O,26.3
7,COc1cc(/C=N/n2c(C3CCCCC3)n[nH]c2=S)ccc1O,21
8,COc1ccc(CCNC(=O)CN(C)S(=O)(=O)c2ccc(Br)s2)cc1OC,-4.17
9,Cc1c(Cc2ccccc2)c(=O)oc2c(C)c(OCc3nn[nH]n3)ccc12,11.2
10,CCN1CCc2c(OCC(=O)Nc3ccc4c(c3)OCCO4)cccc2C1=O,1.06
11,Cc1cc(C)c(S(=O)(=O)c2ccc(Cl)cc2)c(=O)[nH]1,7.48
12,CCOc1ccc(-c2[nH]nc3c2C(c2ccc4c(c2)OCO4)C(C#N)=C(N)O3)cc1OC (stereo not given),17
13,O=C(CN(c1ccccc1Cl)S(=O)(=O)c1ccccc1)N/N=C/c1ccccc1C(=O)O,9.75
14,CC(=O)N1CCN(CC(=O)Nc2sccc2C#N)CC1,4.43
15,CCOc1ccccc1NC(=O)C1CC2CCCC(C1)C2=O (stereo not given),14.6
16,CCc1ccccc1NC(=O)Cn1c(=O)n(-c2ccc(CC(=O)NCC3CCCO3)cc2)c(=O)c2ccccc21 (stereo not given),23.2
17,CN(C)Cc1c(O)ccc2c(=O)c(-c3ccc(Cl)cc3)coc12,2.49
18,O=c1cc(-c2ccc([N+](=O)[O-])cc2)c2ccc(O)cc2o1,9.32
19,COc1ccc(-n2cnnc2SCCC#N)cc1,2.92
20,CCOc1cc(CNc2ccc3c(c2)OCCO3)cc(Br)c1OCC(N)=O,32.4
21,COc1cc(CNCCN2CCOCC2)ccc1OCC(=O)NC(C)(C)C,3.18
22,CCOc1cc(CNc2ccc(N3CCCCC3)cc2)cc(Br)c1OCC(=O)NC(C)(C)C,19.5
23,COc1cc(CNC(C)(C)C)ccc1OCC(=O)NC(C)(C)C,12.2
24,COc1cc(CNCCCN2CCOCC2)ccc1OCC(=O)NC(C)(C)C,-1.04
25,COc1cc(CNc2ccc(N3CCOCC3)c(C(=O)O)c2)ccc1OCC(N)=O,14

row,Compound,inhibition [%]
1,O=C(c1cc2ccccc2o1)n1nnc2ccccc21,3.13
2,CC(C)(C)NS(=O)(=O)c1cc(C(=O)Nc2sccc2C#N)ccc1Cl,8.52
3,COc1cc(NC(=O)C2CCCN(S(=O)(=O)c3ccc4c(c3)oc(=O)n4C)C2)cc(OC)c1 (stereo not given),1.24
4,O=C(O)CSCC(=O)N1CCN(c2nc3cc(Cl)ccc3s2)CC1,8.15
5,C=CCNC(=O)c1ccccc1NS(=O)(=O)c1ccccc1,4.06
6,CCN(CC)CCNC(=O)c1cn(-c2ccccc2)nc1-c1cccs1,12.7
7,c1coc(-c2nnc(-c3ccco3)nn2)c1,63.8
8,c1ccc(-c2nc(-c3ccco3)cs2)nc1,23.7
9,c1coc(-c2nc3ccccc3nc2-c2ccco2)c1,50.2
10,Nc1nc(-c2ccc(-n3nncc3-c3ccco3)cc2)cs1,13.1
11,Cc1nc(-c2ccccc2)cs1,12.6
12,COc1ccc(-c2csc(C)n2)cc1OC,2.09
13,COc1ccc(-c2csc(C)n2)cc1,13.6
14,Oc1ccccc1-c1csc(-c2ccccc2)n1,6.78
15,COc1ccc(-c2csc(-c3ccc(O)cc3)n2)cc1,21
16,COc1ccc(-c2csc(C)n2)cc1Br,10.3
17,O=C1Nc2ccc(Br)cc2C1(O)c1ccc(F)cc1 (stereo not given),5.56
18,COc1ccc(F)cc1C(=O)C1CCCN(Cc2c(C)n(C)n(-c3ccccc3)c2=O)C1 (stereo not given),25.2
19,COc1ccc(C(=O)NC2CCCCC2)cc1S(=O)(=O)N1CCOCC1,1.05
20,CC(OC(=O)c1cccc(Cl)c1)C(=O)NC1CCCCC1C (stereo not given),27.1
21,Nc1nnc(SCC(=O)N2CCCCC2)s1,-7.45
22,COc1ccc(-n2nc3cc(C)c(N)cc3n2)cc1Cl,-6.4
23,O=C(CN(Cc1ccccc1)C(=O)c1csnn1)NCc1ccccc1,7.5
24,Cc1nc2ccc(NC(=O)c3ccc(Cl)c([N+](=O)[O-])c3)cc2s1,6.3
25,Cc1nc2ccc(NC(=O)c3ccc([N+](=O)[O-])cc3[N+](=O)[O-])cc2s1,8.68

row,Compound,inhibition [%]
1,COc1ccccc1C(NC(C)=O)c1cc(Cl)c2cccnc2c1O (stereo not given),3.72
2,CCOc1ccc(C(Nc2cccnc2)c2cc(Cl)c3cccnc3c2O)cc1 (stereo not given),15.7
3,CCOC(=O)C1(Cc2ccccc2C)CCCN(S(=O)(=O)CC)C1 (stereo not given),6.84
4,Cc1ccc(C)c(S(=O)(=O)Nc2ccc(C(N)=O)cc2)c1,20.6
5,Cc1cc(C)c(S(=O)(=O)Nc2ccc(O)cc2)c(C)c1,29.1
6,Cc1cc(C)c(C)c(S(=O)(=O)Nc2ccc(O)cc2)c1C,30.2
7,Cc1cc(C)c(S(=O)(=O)Nc2ccc(O)cc2)cc1C,48.1
8,COCCOc1cc(N(CC(=O)N(C)C)S(=O)(=O)c2ccccc2)c(Cl)cc1Cl,-5.2
9,Cc1cc(C)c2c(=O)[nH]n(C3CCOC(C)(C)C3)c2n1 (stereo not given),13.4
10,O=C(Nc1ccccc1C(=O)Nc1nnc(C(F)(F)F)s1)c1ccccc1Cl,10.1
11,CNC(=O)c1cc(S(=O)(=O)NCc2ccncc2)ccc1OC,11.8
12,COc1ccccc1S(=O)(=O)CC(O)COc1ccc(F)cc1Cl (stereo not given),4.29
13,COc1ccc(/C=C/C(=O)C2CC2)cc1COc1c(C)cccc1C,7.52
14,COC(=O)CC1SC(=O)NC1=Nc1ccc(OC)cc1 (stereo not given),3.46
15,COC(=O)CC1SC(=O)NC1=Nc1ccc(C)cc1 (stereo not given),0.63
16,Cc1cc(S(=O)(=O)NCc2ccccc2)ccc1OCC(=O)NCc1cccnc1,8.52
17,O=C(COc1ccccc1Br)Nc1ccc2c(c1)OCCCO2,8.78
18,CCOc1ccc(N2C(=O)CC(Sc3n[nH]c(-c4ccccc4)n3)C2=O)cc1 (stereo not given),33.8
19,COc1ccc(N2C(=O)CC(Sc3n[nH]c(-c4ccc(C)cc4)n3)C2=O)cc1 (stereo not given),28.9
20,Cc1nc2ccccc2n1CC(=O)NCCN1CCOCC1,21.1
21,CCCCn1c(N)c(N(CCOC)C(=O)COC(=O)CSc2cc(C)c3ccccc3n2)c(=O)[nH]c1=O,11.3
22,c1ccc(Nc2nc(NCC3CCCO3)c3ccccc3n2)cc1 (stereo not given),5.53
23,Oc1ccccc1Nc1nc(NCC2CCCO2)c2ccccc2n1 (stereo not given),31.9
24,OCCNc1nc(Nc2ccc(Br)cc2)nc2ccccc12,2.29
25,OCCNc1nc(Nc2ccccc2)nc2ccccc12,1.4
